Common to all, as to assay: DAPPL (digital affinity profiling via proximity ligation, sequencing); 10 mM Tris-HCl pH 7.5, 50 mM NaCl, 1 mM DTT, 4% glycerol, room temperature, 30 min; GST-TFs on glutathione beads, 16-mer random dsDNA library, 0.1% formaldehyde crosslink after washing; high values mean tight binding
What all share (conditions): protein: recombinant; tags: N-terminal GST; dsDNA, one strand shown

For one test, the target named is T1, FEV (Homo sapiens, UniProt Q99581 1-238).
T1 sequence: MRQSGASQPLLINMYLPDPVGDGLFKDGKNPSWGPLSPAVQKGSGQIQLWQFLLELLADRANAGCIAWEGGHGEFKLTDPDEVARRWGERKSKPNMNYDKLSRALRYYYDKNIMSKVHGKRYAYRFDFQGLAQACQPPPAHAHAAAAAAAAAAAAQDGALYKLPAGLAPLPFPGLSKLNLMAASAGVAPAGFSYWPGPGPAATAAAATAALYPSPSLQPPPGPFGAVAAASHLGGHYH
Put shortly: (§1)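 The binding signal reported is, for every hexamer, its read frequency for a factor over its read frequency for the tag-only sample. Reads came from pools of yeast-expressed, GST-fused human transcription factors on glutathione beads, barcoded with DNA and mixed with that sample, which were incubated with 200 nmole of a random double-stranded 16-mer DNA library in Tris/NaCl/DTT/glycerol buffer at room temperature for 30 min. After washing, the pools were crosslinked with 0.1% formaldehyde, proximity-ligated with BsaI/T4 ligase for 1 h at 37 °C, PCR-amplified and sequenced on an Illumina NextSeq500.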

Another test deals with ETV5 (Homo sapiens, UniProt P41161 1-510). The method in brief: as §1
ETV5, sequence (P41161 whole entry): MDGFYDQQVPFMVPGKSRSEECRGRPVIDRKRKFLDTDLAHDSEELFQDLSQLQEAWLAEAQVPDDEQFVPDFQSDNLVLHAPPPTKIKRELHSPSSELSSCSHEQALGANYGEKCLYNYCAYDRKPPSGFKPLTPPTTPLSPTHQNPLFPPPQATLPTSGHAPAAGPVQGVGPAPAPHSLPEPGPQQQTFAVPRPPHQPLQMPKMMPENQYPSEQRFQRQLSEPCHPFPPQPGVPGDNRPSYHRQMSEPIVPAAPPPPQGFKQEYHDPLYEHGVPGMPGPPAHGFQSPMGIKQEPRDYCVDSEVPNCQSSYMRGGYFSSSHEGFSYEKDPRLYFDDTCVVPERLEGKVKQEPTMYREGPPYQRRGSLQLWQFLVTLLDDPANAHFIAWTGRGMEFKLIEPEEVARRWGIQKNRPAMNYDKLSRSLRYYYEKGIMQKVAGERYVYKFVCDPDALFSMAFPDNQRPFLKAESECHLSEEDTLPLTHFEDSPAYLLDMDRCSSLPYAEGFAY
The target in another test is T2, ELF3 (Homo sapiens, UniProt P78545 1-371).
T2 sequence: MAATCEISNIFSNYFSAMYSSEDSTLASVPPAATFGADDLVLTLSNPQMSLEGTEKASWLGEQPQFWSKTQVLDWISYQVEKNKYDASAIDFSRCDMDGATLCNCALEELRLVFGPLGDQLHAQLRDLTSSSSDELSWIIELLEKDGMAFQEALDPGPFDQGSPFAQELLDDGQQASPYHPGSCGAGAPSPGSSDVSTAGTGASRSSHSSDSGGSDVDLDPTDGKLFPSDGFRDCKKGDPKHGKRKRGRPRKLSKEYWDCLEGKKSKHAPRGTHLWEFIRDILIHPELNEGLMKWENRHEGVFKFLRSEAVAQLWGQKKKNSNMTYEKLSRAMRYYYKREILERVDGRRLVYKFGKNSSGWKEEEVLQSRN
Put shortly:
as §1

Another test concerns the target T3, SPDEF (Homo sapiens, UniProt O95238 1-335).
T3 sequence: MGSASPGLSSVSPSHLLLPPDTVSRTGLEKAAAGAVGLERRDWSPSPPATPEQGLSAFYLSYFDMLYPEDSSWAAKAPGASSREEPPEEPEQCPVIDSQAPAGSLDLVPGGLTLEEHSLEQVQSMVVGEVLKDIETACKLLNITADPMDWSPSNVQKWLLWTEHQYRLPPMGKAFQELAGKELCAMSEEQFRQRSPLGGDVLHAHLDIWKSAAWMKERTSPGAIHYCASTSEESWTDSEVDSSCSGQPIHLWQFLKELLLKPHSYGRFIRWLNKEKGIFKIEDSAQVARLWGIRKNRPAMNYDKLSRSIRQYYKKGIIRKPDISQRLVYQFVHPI
Put shortly: as §1

In another test the target is T4, ETV7 (Homo sapiens, UniProt Q9Y603 1-341).
T4 sequence: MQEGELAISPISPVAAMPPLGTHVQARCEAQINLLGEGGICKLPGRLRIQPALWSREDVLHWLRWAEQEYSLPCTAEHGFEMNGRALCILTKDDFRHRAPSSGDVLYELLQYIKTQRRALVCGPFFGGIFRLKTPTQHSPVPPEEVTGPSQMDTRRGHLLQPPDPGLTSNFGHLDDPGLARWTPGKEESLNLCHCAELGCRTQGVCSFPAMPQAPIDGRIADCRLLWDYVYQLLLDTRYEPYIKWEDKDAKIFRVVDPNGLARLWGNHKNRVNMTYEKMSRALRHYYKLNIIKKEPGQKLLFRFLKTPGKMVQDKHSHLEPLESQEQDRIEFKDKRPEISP
Put shortly:
as §1

Another test deals with T5, ELK1 (Homo sapiens, UniProt P19419 1-428).
T5 sequence: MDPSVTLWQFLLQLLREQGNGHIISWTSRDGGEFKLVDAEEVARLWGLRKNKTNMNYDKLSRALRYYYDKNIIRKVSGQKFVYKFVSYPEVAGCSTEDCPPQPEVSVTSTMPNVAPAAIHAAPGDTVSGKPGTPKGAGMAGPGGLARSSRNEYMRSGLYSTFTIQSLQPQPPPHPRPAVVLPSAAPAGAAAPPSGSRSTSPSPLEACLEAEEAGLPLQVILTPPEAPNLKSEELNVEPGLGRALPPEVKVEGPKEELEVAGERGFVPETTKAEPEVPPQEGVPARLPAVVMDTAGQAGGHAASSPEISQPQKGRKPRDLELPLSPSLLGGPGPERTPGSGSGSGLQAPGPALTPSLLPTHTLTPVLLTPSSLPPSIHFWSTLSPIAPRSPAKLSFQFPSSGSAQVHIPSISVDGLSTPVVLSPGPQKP
The method in brief:
as §1

The target in the next test is T6, GABPA (Homo sapiens, UniProt Q06546 1-454).
T6 sequence: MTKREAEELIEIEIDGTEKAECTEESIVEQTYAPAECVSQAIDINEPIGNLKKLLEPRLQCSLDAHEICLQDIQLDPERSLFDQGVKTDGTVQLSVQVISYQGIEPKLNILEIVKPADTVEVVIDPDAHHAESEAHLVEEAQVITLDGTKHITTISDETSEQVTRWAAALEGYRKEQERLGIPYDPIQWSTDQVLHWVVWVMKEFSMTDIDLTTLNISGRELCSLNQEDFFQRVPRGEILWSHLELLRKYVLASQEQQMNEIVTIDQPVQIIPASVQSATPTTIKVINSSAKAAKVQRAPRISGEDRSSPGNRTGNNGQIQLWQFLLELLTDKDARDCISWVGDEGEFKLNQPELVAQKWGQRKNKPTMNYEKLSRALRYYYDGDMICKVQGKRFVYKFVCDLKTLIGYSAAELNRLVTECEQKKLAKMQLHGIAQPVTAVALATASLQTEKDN
The method in brief: as §1

In another test the target is T7, ERG (Homo sapiens, UniProt P11308 1-479).
T7 sequence: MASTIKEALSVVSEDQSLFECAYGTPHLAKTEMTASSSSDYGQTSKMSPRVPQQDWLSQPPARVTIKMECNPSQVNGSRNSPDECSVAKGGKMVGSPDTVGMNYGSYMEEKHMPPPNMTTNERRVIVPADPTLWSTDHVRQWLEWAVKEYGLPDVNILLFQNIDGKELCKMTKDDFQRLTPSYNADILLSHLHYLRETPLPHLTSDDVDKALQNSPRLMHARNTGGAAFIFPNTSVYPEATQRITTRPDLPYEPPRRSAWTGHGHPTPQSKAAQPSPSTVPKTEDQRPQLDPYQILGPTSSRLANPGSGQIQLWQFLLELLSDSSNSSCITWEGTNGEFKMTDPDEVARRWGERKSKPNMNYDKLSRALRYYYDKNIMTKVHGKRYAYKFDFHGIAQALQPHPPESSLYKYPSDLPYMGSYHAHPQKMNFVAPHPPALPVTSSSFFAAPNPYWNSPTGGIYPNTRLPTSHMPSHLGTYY
The method in brief:
as §1

The next test concerns the target ELF1 (Homo sapiens, UniProt P32519 1-619). Put shortly:
as §1

In the next test the target is T8, EHF (Homo sapiens, UniProt Q9NZC4 1-300).
T8 sequence: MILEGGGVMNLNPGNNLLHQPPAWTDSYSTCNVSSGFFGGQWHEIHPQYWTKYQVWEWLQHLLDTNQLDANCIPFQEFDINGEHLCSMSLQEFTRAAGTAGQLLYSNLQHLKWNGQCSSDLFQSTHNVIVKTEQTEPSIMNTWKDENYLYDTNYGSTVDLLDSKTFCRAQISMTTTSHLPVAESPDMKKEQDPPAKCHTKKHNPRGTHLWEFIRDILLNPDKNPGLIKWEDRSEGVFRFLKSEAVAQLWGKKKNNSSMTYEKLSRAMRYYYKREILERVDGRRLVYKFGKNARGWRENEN
Put shortly:
as §1

For another test, the target named is SPIB (Homo sapiens, UniProt Q01892 1-262). Put shortly: as §1
SPIB, sequence (Q01892 whole entry): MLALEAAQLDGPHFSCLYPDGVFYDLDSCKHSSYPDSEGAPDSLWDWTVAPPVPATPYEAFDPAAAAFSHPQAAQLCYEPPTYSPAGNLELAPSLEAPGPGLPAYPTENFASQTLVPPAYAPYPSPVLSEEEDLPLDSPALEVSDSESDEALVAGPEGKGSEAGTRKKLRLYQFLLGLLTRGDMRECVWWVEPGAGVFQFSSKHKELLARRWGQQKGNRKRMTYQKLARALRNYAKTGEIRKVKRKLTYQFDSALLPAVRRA
The target in a further test is ELF4 (Homo sapiens, UniProt Q99607 1-663). The method in brief: as §1
ELF4, sequence (Q99607 whole entry): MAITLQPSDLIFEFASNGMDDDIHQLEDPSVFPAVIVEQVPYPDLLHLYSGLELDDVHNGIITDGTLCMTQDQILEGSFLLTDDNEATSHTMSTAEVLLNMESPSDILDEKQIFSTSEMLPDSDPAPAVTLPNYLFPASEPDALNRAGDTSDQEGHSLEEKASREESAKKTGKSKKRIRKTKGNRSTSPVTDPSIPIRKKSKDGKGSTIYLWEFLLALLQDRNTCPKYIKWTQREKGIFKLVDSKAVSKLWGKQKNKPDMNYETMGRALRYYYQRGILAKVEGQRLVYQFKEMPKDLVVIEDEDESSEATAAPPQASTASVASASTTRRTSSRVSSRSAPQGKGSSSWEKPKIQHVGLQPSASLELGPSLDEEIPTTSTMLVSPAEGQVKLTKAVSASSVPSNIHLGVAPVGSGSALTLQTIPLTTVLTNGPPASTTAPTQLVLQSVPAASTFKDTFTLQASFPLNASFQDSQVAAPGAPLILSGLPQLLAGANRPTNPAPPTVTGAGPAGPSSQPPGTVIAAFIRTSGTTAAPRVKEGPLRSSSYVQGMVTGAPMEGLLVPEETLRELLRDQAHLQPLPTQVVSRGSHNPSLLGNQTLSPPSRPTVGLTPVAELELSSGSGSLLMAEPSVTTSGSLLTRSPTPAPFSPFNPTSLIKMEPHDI
Another test concerns the target T9, ETV2 (Homo sapiens, UniProt O00321 1-342).
T9 sequence: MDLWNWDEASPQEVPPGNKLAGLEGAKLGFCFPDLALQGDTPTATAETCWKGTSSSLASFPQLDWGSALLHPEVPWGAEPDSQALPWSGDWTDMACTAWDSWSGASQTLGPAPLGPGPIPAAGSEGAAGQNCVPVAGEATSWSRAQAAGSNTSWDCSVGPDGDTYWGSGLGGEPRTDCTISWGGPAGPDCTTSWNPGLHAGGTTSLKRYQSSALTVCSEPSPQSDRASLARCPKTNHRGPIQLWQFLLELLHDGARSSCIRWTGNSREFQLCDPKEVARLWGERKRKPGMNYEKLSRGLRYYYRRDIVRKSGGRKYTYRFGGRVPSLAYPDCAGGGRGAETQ
Put shortly: as §1

The next test concerns the target ETV1 (Homo sapiens, UniProt P50549 1-477). Put shortly: as §1
A further test addresses T10, ERF (Homo sapiens, UniProt P50548 1-548).
T10 sequence: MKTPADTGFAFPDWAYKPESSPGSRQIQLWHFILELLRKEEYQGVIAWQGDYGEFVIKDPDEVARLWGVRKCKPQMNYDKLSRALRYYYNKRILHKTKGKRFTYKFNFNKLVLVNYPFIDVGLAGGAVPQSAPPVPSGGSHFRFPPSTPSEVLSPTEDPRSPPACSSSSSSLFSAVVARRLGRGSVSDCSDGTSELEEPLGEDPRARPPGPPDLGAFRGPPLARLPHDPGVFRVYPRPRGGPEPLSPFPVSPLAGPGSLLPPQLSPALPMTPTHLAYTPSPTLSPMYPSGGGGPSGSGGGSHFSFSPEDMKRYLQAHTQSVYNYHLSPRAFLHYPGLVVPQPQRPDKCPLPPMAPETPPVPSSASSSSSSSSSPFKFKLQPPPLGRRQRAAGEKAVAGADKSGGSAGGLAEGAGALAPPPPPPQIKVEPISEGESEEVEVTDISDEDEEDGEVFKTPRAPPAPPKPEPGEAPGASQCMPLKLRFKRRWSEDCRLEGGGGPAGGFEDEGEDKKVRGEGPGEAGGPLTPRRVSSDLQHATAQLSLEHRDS
The method in brief: as §1

Another test concerns the target T11, ETV3 (Homo sapiens, UniProt P41162-2 1-143).
T11 sequence: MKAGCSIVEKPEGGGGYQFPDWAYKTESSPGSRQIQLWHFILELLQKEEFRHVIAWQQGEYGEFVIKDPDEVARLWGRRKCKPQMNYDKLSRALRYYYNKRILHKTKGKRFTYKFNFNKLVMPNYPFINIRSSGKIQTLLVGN
Put shortly: as §1

ELF1, sequence (P32519 whole entry): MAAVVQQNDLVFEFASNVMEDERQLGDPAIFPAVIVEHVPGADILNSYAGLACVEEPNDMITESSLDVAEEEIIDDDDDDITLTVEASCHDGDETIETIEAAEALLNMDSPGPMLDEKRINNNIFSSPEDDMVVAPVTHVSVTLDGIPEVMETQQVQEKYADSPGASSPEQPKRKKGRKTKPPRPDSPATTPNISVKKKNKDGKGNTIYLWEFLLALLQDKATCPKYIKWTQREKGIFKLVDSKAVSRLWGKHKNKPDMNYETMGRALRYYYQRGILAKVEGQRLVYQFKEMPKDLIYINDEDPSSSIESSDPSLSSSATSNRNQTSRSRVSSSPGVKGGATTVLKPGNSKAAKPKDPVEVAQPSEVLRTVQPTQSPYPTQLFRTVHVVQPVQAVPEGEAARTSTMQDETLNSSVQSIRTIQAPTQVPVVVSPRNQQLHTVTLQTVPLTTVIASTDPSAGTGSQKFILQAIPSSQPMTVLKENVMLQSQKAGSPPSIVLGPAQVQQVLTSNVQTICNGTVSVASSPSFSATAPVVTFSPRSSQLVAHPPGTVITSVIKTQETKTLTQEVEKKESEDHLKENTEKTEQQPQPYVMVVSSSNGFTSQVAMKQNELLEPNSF
ETV1, sequence (P50549 whole entry): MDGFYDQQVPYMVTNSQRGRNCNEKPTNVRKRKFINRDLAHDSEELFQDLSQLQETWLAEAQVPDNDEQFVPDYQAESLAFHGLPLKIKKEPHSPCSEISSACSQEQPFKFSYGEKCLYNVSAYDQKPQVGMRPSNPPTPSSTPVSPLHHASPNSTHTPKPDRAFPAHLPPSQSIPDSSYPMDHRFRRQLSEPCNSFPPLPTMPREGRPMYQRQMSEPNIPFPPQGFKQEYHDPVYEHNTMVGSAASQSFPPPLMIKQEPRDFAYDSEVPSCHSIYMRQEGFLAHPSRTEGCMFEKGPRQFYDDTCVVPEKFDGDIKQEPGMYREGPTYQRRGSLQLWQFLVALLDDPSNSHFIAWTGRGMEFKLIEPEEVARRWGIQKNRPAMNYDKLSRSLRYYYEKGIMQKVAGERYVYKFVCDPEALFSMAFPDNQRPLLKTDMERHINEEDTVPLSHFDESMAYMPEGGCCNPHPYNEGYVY

Regarding TGACGG, the binding signal with FEV is 1.06 fold enrichment (6-mer frequency, TF over GST control); with ETV5, 1.04 fold enrichment (6-mer frequency, TF over GST control); with ELF3 it was 1.06 fold enrichment (6-mer frequency, TF over GST control); with SPDEF, 1.06 fold enrichment (6-mer frequency, TF over GST control); with ETV7, 1.02 fold enrichment (6-mer frequency, TF over GST control).
Consider TCGTAT, for which the binding signal is 1.08 fold enrichment (6-mer frequency, TF over GST control) with ELK1; 1.01 fold enrichment (6-mer frequency, TF over GST control) with GABPA; 1.03 fold enrichment (6-mer frequency, TF over GST control) in the test with ERG; 1.03 fold enrichment (6-mer frequency, TF over GST control) in the test with ELF1; 1 fold enrichment (6-mer frequency, TF over GST control) with EHF; 1.07 fold enrichment (6-mer frequency, TF over GST control) with SPIB. Besides, the binding signal was 1.05 fold enrichment (6-mer frequency, TF over GST control) in the test with FEV; 1.02 fold enrichment (6-mer frequency, TF over GST control) with ETV5; 1.02 fold enrichment (6-mer frequency, TF over GST control) with ELF4; 1.12 fold enrichment (6-mer frequency, TF over GST control) with ETV2; 1.05 fold enrichment (6-mer frequency, TF over GST control) with ELF3; 1 fold enrichment (6-mer frequency, TF over GST control) with ETV1. Moreover, the binding signal with ERF is 1.06 fold enrichment (6-mer frequency, TF over GST control); in the test with SPDEF, 1.05 fold enrichment (6-mer frequency, TF over GST control); with ETV3, 1.05 fold enrichment (6-mer frequency, TF over GST control).

The values are drawn from publication PMC7862700, “An all-to-all approach to the identification of sequence-specific readers for epigenetic DNA modifications on cytosine”.
